Measurements reported in PubChem BioAssay (NCI).
About 79,000 compounds went through this panel and 15% of them were active in at least one assay; those are over-represented in the sample as a whole. Unmarked numbers belong to inactive results. Calls of active or inactive are those of the source. Rule as the data show it: active = growth inhibition above about 70%; inactive = the rest.

Experiments:
[1] = NCI Yeast Anticancer Drug Screen. Data for the rad50 strain (AID 155);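 also: 0% = growth of vehicle-only cultures of the same strain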; settings: S. cerevisiae rad50 strain growth inhibition, hits give high values
How it was run: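 Cells are treated with compound, grown, and their growth is then scored against vehicle-only cultures of the same repair-deficient yeast strain.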

[2] = NCI Yeast Anticancer Drug Screen. Data for the mec2-1 strain (AID 157); settings: S. cerevisiae mec2-1 strain, hits give high values
How it was run: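 Each compound was tested on mec2-1 yeast, a strain altered in DNA damage repair or cell cycle control. Growth inhibition is reported relative to vehicle.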

[3] = NCI Yeast Anticancer Drug Screen. Data for the sgs1 mgt1 strain (AID 161);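 also: 0% = growth of cultures given vehicle only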; settings: S. cerevisiae sgs1 mgt1 strain, hits give high values
How it was run: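 Read-out: growth inhibition vs vehicle controls. Cells: mutant yeast strain deficient in DNA damage repair.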

[4] = NCI Yeast Anticancer Drug Screen. Data for the cln2 rad14 strain (AID 165);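 also: 0% = growth equal to vehicle treated cultures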; settings: S. cerevisiae cln2 rad14 strain, hits give high values
How it was run: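 Test compounds were added to cln2 rad14 yeast cultures; inhibition of growth was then determined by comparison with vehicle treatment.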

[5] = NCI Yeast Anticancer Drug Screen. Data for the bub3 strain (AID 167); settings: S. cerevisiae bub3 mutant strain, hits give high values
How it was run: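 Part of a panel of yeast mutants defective in DNA damage repair or cell cycle regulation. Each strain is grown with compound, and inhibition is calculated relative to solvent-treated cultures.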

[6] = NCI Yeast Anticancer Drug Screen. Data for the mlh1 rad18 strain (AID 175); settings: S. cerevisiae mlh1 rad18 strain growth inhibition, hits give high values
How it was run: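 Inhibition values reflect reduced growth of mutant yeast versus vehicle-treated controls following compound exposure; the mutations affect DNA damage repair.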

[7] = at 5.0 µM (retest, dose inferred, filed as 0.5)
[8] = at 50.0 µM (retest, dose inferred, filed as 5.0)

SMILES	growth inhibition [1, 7]	growth inhibition [1, 8]	growth inhibition ([1]; at 50.0 µM)	growth inhibition [2, 7]	growth inhibition [2, 8]	growth inhibition ([2]; at 50.0 µM)	growth inhibition [3, 7]	growth inhibition [3, 8]	growth inhibition ([3]; at 50.0 µM)	growth inhibition [4, 7]	growth inhibition [4, 8]	growth inhibition ([4]; at 50.0 µM)	growth inhibition [5, 7]	growth inhibition [5, 8]	growth inhibition ([5]; at 50.0 µM)	growth inhibition [6, 7]	growth inhibition [6, 8]	growth inhibition ([6]; at 50.0 µM)
CCCCCCCCNS(=O)(=O)c1ccc(N)cc1	4%	9%	80.8% (active)	0%	2%	25.2%	7%	2%	70.5% (active)	2%	0%	16.8%	1%	0%	61.2%	6%	2%	79.2% (active)
CC(C)c1ccc(N2C(=O)C=CC2=O)cc1	98% (active)	97% (active)	99.7% (active)	98% (active)	99% (active)	99.7% (active)	95% (active)	98% (active)	99.5% (active)	91% (active)	99% (active)	99.5% (active)	98% (active)	98% (active)	99.5% (active)	95% (active)	98% (active)	99.2% (active)
O=C1c2ccccc2S(=O)(=O)CC1Br (configuration not stated)	-7%	96% (active)	99.2% (active)	-21%	85% (active)	99.7% (active)	13%	98% (active)	99.3% (active)	6%	58%	99.3% (active)	-4%	89% (active)	99.4% (active)	30%	98% (active)	99.2% (active)
c1ccc(CSc2nnc(SCc3ccccc3)c3[nH]cnc23)cc1	-3%	33%	61.4%	-7%	38%	46.9%	-1%	45%	46.1%	-4%	23%	56%	-3%	45%	50.1%	-6%	34%	11.9%
CCOc1cc2c(cc1Cc1c(OC)cc(OC)cc1OC)OCO2	5%	27%	46%	3%	31%	16.5%	8%	57%	88% (active)	4%	30%	46.8%	4%	63%	77.8% (active)	7%	73% (active)	83.3% (active)
Oc1cc(Br)cc2cc(Cl)cnc12	99% (active)	89% (active)	84.5% (active)	97% (active)	87% (active)	84.5% (active)	98% (active)	93% (active)	79.8% (active)	98% (active)	88% (active)	80% (active)	98% (active)	86% (active)	83.1% (active)	98% (active)	81% (active)	75.5% (active)
Cc1cccc(NC(=S)N/N=C(/c2ccccc2)c2ccccn2)c1	-3%	94% (active)	56%	-1%	94% (active)	66.5%	-35%	93% (active)	73.2% (active)	-15%	92% (active)	74.7% (active)	-38%	93% (active)	77.4% (active)	-8%	93% (active)	76.8% (active)
NC(CSC1(c2ccc(Cl)cc2)c2ccccc2-c2ccccc21)C(=O)O (configuration not stated)	16%	68%	68%	8%	51%	61.9%	-1%	22%	35.1%	-15%	59%	43.8%	1%	44%	91.2% (active)	-2%	55%	74.8% (active)
Cc1ccc(Cl)cc1NN	-1%	95% (active)	96.5% (active)	5%	97% (active)	99.2% (active)	2%	89% (active)	48.6%	-1%	94% (active)	97.6% (active)	-2%	97% (active)	96.9% (active)	5%	96% (active)	47.6%
